Results as given in PubChem BioAssay AID2057 (The Scripps Research Institute Molecular Screening Center, 2009).
The whole screen tested about 320,000 compounds, of which about 2,100 (0.66%) were called active. The entries come from a sample that favours actives as a whole. A number with no mark means an inactive call.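 How the source made its calls: active means inhibition above the mean inhibition of all tested compounds plus 3 SD, set per campaign (cut at about 40% in these data); inactive means the rest.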

biological target: Induced myeloid leukemia cell differentiation protein Mcl-1 (Homo sapiens) (UniProt Q07820); test: MCL1-BIM peptide interaction disruptors – biochemical, fluorescence polarization, primary screen (AID 2057); settings: GST-MCL1 / FITC-Bim-BH3 fluorescence polarization; at 10.9 µM; hits give high values;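 further: 0% = DMSO wells and 100% = unlabeled Bim-BH3 peptide control; higher means more loss of mP so more displacement of Bim peptide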
Sequence (Q07820 whole entry, looked up): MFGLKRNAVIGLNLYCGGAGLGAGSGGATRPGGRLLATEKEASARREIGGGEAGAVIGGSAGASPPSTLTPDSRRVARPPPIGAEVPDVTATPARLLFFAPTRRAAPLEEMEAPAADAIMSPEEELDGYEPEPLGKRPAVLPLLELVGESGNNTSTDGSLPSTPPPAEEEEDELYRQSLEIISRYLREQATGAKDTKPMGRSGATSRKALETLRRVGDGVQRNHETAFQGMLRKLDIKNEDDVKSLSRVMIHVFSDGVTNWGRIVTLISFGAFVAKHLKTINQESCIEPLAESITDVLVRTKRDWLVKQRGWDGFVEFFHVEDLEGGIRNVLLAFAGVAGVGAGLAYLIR

Row | SMILES | inhibition
1 | O=C(O)c1ccccc1N=N/C(=N/Nc1cc(S(=O)(=O)O)ccc1O)c1ccccc1 | 62% (active)
2 | O=C(CN1CCN(S(=O)(=O)c2ccc(Cl)s2)CC1)N1CCCCC1 | 5.82%
3 | Cc1noc(C)c1-c1nc(CSc2ccc(Cl)cc2)no1 | 7.94%
4 | CS(=O)(=O)N1CCc2nc(-c3ccccc3)sc2C1 | 7.75%
5 | Cc1cc(OCc2cc(C(=O)NCc3cc(C(C)C)no3)no2)cc(C)c1Cl | 6.88%
6 | Oc1ccc(C2Nc3cccc4cccc(c34)N2)cc1 | 26.6%
7 | CCC1CCCCN1C(=S)Nc1ccc(SC(F)F)cc1 (configuration not stated) | 7.19%
8 | C=C(C)CSc1nnc(-c2ccc(C)cc2)n1N | -0.24%
9 | COCc1cc(=O)n2[nH]c(C)c(-c3ccccc3)c2n1 | 10.3%
10 | O=C(NCCC1CCCCN1S(=O)(=O)c1ccc(Cl)cc1)C(=O)NCc1ccco1 (configuration not stated) | 9.57%
11 | COc1cccc(COc2ccc(N(C)S(=O)(=O)c3ccccc3)cc2)c1 | -7.28%
12 | CCN(CC)S(=O)(=O)c1ccc2[nH]c(=O)cc(C(=O)N(C)C3CCS(=O)(=O)C3)c2c1 (configuration not stated) | 7.4%
13 | COc1ccc(Cl)cc1NC(=O)CCS(=O)(=O)c1ccc(Br)cc1 | 42.9% (active)
14 | Cc1csc(NC(=O)CSc2nc(=O)n(CCCN(C)C)c3c2CCC3)n1 | -0.83%
15 | O=C(C1=C(O)C(=O)N(Cc2ccccc2)C1c1cccnc1)c1ccco1 (configuration not stated) | 2.72%
16 | O=C(Cc1ccc(-n2c(=O)c3sccc3n(Cc3ccc(F)cc3)c2=O)cc1)NCc1ccco1 | -2.64%
17 | Cc1ccc2nnn(Cc3cccc(C(C)(C)C)c3O)c2c1 | -0.36%
18 | O=C(COC(=O)/C=C/c1ccc(OC(F)F)cc1)NC1CCCCC1 | -2.99%
19 | O=C(NN1C(=O)C2C(C1=O)C1C=CC2C12CC2)c1ccccc1Cl (configuration not stated) | 1.2%
20 | Cc1ccc(C2Nc3cccc4cccc(c34)N2)cc1 | 53.9% (active)
21 | CN(C)c1ccc(Nc2c3c4c(cccc4n(C)c2=O)C(=O)c2ccccc2-3)cc1 | 55.2% (active)
22 | O=C(C1CCC1)N1CCN(S(=O)(=O)c2ccc([N+](=O)[O-])cc2)CC1 | -7.38%
23 | CCOc1ccc(C2=CC(c3ccccc3)n3ncnc3N2)cc1 (configuration not stated) | 6.81%
24 | CCOC(=O)CNc1nc2ccccc2n2c(C)nnc12 | 6.27%
25 | COC1=C(N2CCOCC2)C(=O)c2ccccc2C1=O | 6.69%
26 | CCN1CC=C2C(C#N)=C(N)C(C#N)(C#N)[C@H](c3ccoc3)[C@H]2C1 | 171% (active)
27 | CC1CCN(C(=O)c2ccccc2NC(=O)Cc2ccccc2)CC1 | 2.82%
